Assay results: the supplement of paper PMC11732987, “Enantioselective OTUD7B fragment discovery through chemoproteomics screening and high-throughput optimisation” (Communications Chemistry, 2025)

Key:
Assay in all cases: log2 ratio of Biotin-Ahx-Ub-VS probe labelling (fragment/DMSO); higher = less target engagement (more negative = stronger competition), active = hit call of the paper (q ≤ 0.05, log2 ratio ≤ -1)
Details in all cases: compound concentration: 200 uM; treatment time: 3 h
[1] = biological target: T1, USP19 (UniProt O94966)
T1 sequence (whole entry): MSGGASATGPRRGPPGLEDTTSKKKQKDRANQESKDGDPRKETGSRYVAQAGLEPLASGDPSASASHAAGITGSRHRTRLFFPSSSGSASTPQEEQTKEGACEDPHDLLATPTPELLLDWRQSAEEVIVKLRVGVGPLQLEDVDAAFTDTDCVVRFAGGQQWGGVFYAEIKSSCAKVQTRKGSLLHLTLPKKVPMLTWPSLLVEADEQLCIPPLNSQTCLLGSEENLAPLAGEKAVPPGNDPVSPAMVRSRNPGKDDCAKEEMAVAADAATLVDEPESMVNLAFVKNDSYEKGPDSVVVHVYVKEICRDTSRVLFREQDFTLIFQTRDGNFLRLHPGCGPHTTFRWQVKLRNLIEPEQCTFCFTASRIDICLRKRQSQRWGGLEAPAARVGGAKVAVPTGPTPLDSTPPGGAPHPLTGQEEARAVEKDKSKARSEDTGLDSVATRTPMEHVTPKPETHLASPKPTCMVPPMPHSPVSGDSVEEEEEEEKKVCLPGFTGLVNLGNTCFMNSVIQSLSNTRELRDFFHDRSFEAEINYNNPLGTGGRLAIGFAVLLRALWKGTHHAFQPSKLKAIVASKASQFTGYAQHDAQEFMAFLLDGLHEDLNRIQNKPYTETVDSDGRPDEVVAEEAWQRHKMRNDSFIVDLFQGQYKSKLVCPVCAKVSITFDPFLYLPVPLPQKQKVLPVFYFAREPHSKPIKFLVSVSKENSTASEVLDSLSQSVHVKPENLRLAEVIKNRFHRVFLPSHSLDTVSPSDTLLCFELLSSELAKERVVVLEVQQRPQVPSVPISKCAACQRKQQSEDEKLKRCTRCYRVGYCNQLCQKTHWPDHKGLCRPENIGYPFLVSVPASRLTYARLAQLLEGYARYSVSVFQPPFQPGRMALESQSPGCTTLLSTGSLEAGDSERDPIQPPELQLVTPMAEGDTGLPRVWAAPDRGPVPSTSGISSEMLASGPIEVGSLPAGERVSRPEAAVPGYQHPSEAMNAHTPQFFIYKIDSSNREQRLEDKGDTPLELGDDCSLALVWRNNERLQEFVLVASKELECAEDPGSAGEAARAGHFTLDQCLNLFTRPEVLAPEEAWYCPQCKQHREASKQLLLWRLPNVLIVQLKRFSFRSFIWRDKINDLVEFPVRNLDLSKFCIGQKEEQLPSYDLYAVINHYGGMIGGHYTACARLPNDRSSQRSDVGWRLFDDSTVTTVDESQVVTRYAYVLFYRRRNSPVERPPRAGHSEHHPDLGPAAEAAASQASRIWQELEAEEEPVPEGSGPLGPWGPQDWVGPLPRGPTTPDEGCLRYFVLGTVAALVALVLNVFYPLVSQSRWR
In short: (§1)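 Fragment (200 µM) or vehicle was incubated for 3 h with triplicate HEK293T lysate samples of 495 µg, which were then treated with Biotin-Ahx-Ub-VS at 0.5 µM final for 1 h. Labelled DUBs were enriched on NeutrAvidin, digested with LysC and trypsin, and analysed by diaPASEF LC-MS/MS. Values are average log2 fragment/vehicle ratios from an unpaired t-test on global-median-normalised Spectronaut label-free quantities, using proteins with ≥2 unique peptides.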

[2] = biological target: T2, USP22 (UniProt Q9UPT9)
T2 sequence (whole entry): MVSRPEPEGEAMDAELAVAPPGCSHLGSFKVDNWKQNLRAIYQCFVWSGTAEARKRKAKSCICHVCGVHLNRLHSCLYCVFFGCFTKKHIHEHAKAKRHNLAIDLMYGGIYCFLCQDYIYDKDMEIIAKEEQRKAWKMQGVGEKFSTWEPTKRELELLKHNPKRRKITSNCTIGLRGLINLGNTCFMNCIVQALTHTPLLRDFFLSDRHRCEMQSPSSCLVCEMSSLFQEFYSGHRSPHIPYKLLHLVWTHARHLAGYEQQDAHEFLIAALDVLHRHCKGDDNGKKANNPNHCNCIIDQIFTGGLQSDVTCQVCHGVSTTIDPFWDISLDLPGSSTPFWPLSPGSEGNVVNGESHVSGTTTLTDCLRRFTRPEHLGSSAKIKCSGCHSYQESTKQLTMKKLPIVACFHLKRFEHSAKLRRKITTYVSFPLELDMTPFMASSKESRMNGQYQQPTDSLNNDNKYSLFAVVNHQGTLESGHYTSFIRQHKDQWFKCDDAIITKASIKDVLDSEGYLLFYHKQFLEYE
In short: as §1

[3] = biological target: USP24 (UniProt Q9UPU5)
In short: as §1

[4] = biological target: T3, USP25 (UniProt Q9UHP3)
T3 sequence (whole entry): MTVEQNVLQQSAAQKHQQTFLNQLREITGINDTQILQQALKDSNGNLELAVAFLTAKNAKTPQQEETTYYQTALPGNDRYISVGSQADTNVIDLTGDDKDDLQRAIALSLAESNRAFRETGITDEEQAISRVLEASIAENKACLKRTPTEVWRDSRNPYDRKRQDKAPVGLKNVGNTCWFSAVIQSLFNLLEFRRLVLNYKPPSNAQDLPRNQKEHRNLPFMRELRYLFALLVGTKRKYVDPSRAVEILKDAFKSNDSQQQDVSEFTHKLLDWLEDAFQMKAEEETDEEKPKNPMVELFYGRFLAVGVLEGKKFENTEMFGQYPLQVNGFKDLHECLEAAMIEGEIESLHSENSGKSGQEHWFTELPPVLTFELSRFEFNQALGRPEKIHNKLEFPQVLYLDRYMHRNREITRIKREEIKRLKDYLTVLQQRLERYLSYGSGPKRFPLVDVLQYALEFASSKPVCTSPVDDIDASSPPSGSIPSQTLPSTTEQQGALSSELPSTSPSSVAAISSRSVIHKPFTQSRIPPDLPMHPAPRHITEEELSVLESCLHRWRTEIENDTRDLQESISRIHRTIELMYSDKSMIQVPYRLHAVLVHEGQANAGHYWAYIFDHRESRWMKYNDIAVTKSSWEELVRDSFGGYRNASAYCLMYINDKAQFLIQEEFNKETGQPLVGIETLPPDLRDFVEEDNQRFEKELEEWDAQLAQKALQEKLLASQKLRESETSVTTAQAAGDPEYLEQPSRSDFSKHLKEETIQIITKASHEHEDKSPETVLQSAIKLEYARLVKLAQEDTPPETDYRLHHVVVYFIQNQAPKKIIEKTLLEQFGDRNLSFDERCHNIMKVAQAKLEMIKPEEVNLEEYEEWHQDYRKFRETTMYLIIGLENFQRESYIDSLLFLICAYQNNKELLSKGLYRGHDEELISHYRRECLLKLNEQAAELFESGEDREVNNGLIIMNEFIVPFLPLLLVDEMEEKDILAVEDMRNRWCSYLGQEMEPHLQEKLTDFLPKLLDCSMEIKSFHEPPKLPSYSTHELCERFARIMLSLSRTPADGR
In short: as §1

[5] = biological target: T4, USP28 (UniProt Q96RU2)
T4 sequence (whole entry): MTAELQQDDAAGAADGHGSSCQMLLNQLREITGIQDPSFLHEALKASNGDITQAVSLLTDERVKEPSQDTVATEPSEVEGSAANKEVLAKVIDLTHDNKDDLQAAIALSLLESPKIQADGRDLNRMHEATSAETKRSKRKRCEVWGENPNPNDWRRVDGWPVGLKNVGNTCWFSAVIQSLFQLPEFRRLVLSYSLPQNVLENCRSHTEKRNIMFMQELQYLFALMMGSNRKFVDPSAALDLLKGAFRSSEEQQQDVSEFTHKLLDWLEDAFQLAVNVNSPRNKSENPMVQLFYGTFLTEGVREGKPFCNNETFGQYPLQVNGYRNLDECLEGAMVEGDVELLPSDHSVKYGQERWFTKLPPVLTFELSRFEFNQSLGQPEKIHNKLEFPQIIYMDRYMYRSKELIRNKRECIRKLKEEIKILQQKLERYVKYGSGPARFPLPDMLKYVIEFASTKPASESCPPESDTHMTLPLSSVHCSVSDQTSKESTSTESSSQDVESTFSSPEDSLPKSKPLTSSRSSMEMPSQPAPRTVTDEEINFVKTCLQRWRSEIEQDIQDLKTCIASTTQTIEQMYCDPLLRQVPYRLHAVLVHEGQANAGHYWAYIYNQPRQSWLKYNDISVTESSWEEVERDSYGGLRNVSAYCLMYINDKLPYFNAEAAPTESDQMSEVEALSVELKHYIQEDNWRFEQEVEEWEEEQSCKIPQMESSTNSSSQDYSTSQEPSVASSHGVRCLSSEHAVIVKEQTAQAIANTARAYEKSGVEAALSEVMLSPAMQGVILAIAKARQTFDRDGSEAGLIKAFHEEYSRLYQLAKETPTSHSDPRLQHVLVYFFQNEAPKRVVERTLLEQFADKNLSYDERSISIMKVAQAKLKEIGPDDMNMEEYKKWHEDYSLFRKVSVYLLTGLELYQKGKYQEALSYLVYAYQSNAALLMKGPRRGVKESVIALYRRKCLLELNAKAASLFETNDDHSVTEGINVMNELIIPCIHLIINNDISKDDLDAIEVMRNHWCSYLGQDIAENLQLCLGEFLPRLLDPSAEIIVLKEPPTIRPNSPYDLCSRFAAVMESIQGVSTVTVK
In short: as §1

Measured: log2 ratio of Biotin-Ahx-Ub-VS probe labelling

Sequence of USP24 (Q9UPU5 whole entry): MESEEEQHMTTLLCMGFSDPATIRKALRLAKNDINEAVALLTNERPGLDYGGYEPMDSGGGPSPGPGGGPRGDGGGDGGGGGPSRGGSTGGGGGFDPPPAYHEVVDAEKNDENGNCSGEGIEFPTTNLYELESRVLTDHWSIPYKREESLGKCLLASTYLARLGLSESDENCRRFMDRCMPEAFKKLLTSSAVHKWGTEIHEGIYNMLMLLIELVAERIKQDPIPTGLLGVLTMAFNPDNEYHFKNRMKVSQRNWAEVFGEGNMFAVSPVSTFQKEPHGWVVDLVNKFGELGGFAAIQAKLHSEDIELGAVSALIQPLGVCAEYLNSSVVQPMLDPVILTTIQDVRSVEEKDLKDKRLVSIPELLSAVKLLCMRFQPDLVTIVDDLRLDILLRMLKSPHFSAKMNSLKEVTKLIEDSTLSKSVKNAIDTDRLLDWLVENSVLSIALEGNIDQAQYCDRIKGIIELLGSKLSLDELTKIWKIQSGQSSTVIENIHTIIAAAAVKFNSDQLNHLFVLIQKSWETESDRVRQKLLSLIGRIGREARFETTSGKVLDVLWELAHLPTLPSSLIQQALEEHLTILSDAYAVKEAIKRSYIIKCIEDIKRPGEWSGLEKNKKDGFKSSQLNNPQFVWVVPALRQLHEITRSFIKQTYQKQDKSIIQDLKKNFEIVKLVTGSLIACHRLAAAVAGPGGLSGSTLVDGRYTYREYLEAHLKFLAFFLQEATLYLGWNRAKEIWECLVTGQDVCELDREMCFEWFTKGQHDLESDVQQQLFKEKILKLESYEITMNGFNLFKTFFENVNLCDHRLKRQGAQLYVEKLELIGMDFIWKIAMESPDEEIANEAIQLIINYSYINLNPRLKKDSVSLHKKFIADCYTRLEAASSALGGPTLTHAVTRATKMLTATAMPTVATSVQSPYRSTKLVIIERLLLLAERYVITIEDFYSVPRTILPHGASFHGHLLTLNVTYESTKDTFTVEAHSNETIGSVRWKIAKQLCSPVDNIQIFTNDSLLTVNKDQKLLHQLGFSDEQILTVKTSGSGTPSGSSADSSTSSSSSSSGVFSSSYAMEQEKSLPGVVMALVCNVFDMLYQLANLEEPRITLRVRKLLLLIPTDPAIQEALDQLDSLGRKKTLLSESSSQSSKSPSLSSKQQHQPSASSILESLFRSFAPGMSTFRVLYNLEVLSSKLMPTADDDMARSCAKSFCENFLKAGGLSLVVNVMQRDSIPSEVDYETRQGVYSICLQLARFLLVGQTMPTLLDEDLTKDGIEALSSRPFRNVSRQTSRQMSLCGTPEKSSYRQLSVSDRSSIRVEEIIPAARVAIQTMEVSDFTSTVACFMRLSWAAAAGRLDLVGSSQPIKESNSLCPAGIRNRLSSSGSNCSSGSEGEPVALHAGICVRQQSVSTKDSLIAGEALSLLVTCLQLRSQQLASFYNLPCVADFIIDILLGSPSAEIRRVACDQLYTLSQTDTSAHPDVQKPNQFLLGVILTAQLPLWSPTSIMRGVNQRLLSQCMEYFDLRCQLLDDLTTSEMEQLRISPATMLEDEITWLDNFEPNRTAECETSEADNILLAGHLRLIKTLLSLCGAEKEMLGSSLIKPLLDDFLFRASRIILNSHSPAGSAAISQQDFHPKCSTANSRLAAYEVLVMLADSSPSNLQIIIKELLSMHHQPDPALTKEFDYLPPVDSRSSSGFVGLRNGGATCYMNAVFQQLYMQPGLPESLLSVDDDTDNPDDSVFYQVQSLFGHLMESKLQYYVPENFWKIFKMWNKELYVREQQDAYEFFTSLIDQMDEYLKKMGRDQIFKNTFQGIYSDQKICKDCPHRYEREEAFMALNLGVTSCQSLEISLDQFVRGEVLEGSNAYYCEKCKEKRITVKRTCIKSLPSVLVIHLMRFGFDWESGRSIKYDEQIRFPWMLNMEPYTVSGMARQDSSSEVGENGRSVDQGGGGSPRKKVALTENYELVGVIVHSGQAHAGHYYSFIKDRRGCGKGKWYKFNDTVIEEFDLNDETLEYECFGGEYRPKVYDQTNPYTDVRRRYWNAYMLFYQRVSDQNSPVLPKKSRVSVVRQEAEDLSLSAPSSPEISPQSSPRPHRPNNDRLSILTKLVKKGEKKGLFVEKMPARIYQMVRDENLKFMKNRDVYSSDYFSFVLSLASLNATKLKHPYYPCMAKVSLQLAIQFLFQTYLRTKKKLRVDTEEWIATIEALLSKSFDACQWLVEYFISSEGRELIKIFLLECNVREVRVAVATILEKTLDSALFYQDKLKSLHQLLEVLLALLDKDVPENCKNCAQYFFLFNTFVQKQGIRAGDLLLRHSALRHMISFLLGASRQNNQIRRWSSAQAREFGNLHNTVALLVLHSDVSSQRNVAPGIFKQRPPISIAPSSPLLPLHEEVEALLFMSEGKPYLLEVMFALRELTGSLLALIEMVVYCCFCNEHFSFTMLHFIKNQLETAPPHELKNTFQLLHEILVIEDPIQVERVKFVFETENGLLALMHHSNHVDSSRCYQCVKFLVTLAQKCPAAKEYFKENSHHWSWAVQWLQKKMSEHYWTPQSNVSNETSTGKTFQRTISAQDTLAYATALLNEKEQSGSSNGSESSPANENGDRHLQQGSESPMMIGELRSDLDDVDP

Cl.O=C(CCl)NCCc1ncc(F)cc1F
inactive: [1] -0.108 | [2] -0.0071 | [3] -0.335 | [4] -0.361 | [5] -0.502
